PubChem BioAssay AID1159580 (chemical genetic matrix, 2015)
In all, about 5,500 compounds went through this assay and about 2,000 (36%) were called active. Roughly 18% stayed inconclusive and do not appear here. No stated cut-off is given here; in the data, active means normalized growth mostly below about 0.91 (no sharp cut-off); inconclusive means no clear call, values can overlap the other calls; inactive means mostly above about 0.92. Some of the results follow.

Experiment: chemical genetic growth profiling, strain panel (AID 1159580);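 further: tested at 20 µM; growth read once vehicle control cultures reached saturation at 30 °C; 1 = growth at the plate median or of vehicle wells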
Conditions: growth OD

Measured: normalized growth

CC[C@@]1(O)C[C@H](O[C@H]2C[C@H](N(C)C)[C@H](O)[C@H](C)O2)c2c(cc3c(c2O)C(=O)c2c(O)ccc(O)c2C3=O)[C@H]1C(=O)OC
inactive: S. cerevisiae deletion strains, locus YJR066W, strain TOR1, stronger effect = lower value 0.957 | S. cerevisiae deletion strains, locus YKL009W, strain mrt4, stronger effect = lower value 0.961 | S. cerevisiae deletion strains, locus YKL068W, stronger effect = lower value 0.982 | S. cerevisiae deletion strains, locus YKL085W, strain MDH1 (second series), stronger effect = lower value 1 | S. cerevisiae deletion strains, locus YKL085W, strain MDH1, stronger effect = lower value 1 | S. cerevisiae deletion strains, locus YKL160W, strain elf1, stronger effect = lower value 0.924 | S. cerevisiae deletion strains, locus YKR026C, strain gcn3, stronger effect = lower value 0.994 | S. cerevisiae deletion strains, locus YKR091W, strain srl3, stronger effect = lower value 0.958 | S. cerevisiae deletion strains, locus YLL026W, stronger effect = lower value 0.975 | S. cerevisiae deletion strains, locus YLL041C, strain sdh2, stronger effect = lower value 0.935 | S. cerevisiae deletion strains, locus YLR027C, strain aat2, stronger effect = lower value 0.975 | S. cerevisiae deletion strains, locus YLR113W, strain HOG1, stronger effect = lower value 0.95 | S. cerevisiae deletion strains, locus YLR357W, strain rsc2, stronger effect = lower value 0.907 | S. cerevisiae deletion strains, locus YLR384C, strain iki3, stronger effect = lower value 0.957 | S. cerevisiae deletion strains, locus YML120C, strain ndi1, stronger effect = lower value 1.02 | S. cerevisiae deletion strains, locus YMR125W, strain sto1, stronger effect = lower value 1.02 | S. cerevisiae deletion strains, locus YMR129W, stronger effect = lower value 0.997 | S. cerevisiae deletion strains, locus YMR231W, strain pep5, stronger effect = lower value 1 | S. cerevisiae deletion strains, locus YNL071W, strain lat1, stronger effect = lower value 0.951 | S. cerevisiae deletion strains, locus YNL183C, strain NPR1, stronger effect = lower value 0.941 | S. cerevisiae deletion strains, locus YNL248C, strain rpa49, stronger effect = lower value 0.974 | S. cerevisiae deletion strains, locus YNL271C, strain bni1, stronger effect = lower value 0.96 | S. cerevisiae deletion strains, locus YNL298W, strain CLA4, stronger effect = lower value 0.98 | S. cerevisiae deletion strains, locus YNL322C, strain KRE1 (second series), stronger effect = lower value 0.972 | S. cerevisiae deletion strains, locus YNR049C, strain mso1, stronger effect = lower value 0.926 | S. cerevisiae deletion strains, locus YOL012C, strain htz1 0.253 | S. cerevisiae deletion strains, locus YOR001W, strain rrp6, stronger effect = lower value 1.01 | S. cerevisiae deletion strains, locus YOR070C, strain gyp1, stronger effect = lower value 0.989 | S. cerevisiae deletion strains, locus YOR080W, strain dia2, stronger effect = lower value 0.916 | S. cerevisiae deletion strains, locus YOR083W, strain WHI5, stronger effect = lower value 0.918 | S. cerevisiae deletion strains, locus YOR231W, strain MKK1, stronger effect = lower value 0.975 | S. cerevisiae deletion strains, locus YPL106C, strain sse1, stronger effect = lower value 0.909 | S. cerevisiae deletion strains, locus YPL240C, strain hsp82, stronger effect = lower value 0.933 | S. cerevisiae deletion strains, locus YPL256C, strain CLN2, stronger effect = lower value 0.983 | S. cerevisiae deletion strains, locus YPR141C, strain kar3, stronger effect = lower value 0.967
active: S. cerevisiae deletion strains, locus YJR075W, strain HOC1, stronger effect = lower value 0.0948 | S. cerevisiae deletion strains, locus YKR001C, strain vps1, stronger effect = lower value 0.0857 | S. cerevisiae deletion strains, locus YLL001W, strain dnm1, stronger effect = lower value 0.884 | S. cerevisiae deletion strains, locus YLR039C, strain RIC1, stronger effect = lower value 0.113 | S. cerevisiae deletion strains, locus YLR058C, strain SHM2, stronger effect = lower value 0.0794 | S. cerevisiae deletion strains, locus YLR102C, strain apc9, stronger effect = lower value 0.467 | S. cerevisiae deletion strains, locus YLR221C, strain rsa3, stronger effect = lower value 0.877 | S. cerevisiae deletion strains, locus YLR258W, strain gsy2, stronger effect = lower value 0.905 | S. cerevisiae deletion strains, locus YLR262C, strain YPT6 (second series), stronger effect = lower value 0.701 | S. cerevisiae deletion strains, locus YLR262C, strain YPT6, stronger effect = lower value 0.13 | S. cerevisiae deletion strains, locus YLR268W, strain sec22, stronger effect = lower value 0.112 | S. cerevisiae deletion strains, locus YLR320W, strain mms22, stronger effect = lower value 0.844 | S. cerevisiae deletion strains, locus YLR330W, strain CHS5, stronger effect = lower value 0.0655 | S. cerevisiae deletion strains, locus YLR342W, strain FKS1 (second series), stronger effect = lower value 0.0959 | S. cerevisiae deletion strains, locus YLR342W, strain FKS1, stronger effect = lower value 0.865 | S. cerevisiae deletion strains, locus YLR370C, strain arc18, stronger effect = lower value 0.88 | S. cerevisiae deletion strains, locus YLR371W, strain rom2, stronger effect = lower value 0.15 | S. cerevisiae deletion strains, locus YLR418C, strain cdc73, stronger effect = lower value 0.138 | S. cerevisiae deletion strains, locus YML016C, strain PPZ1, stronger effect = lower value 0.0829 | S. cerevisiae deletion strains, locus YML032C, strain rad52, stronger effect = lower value 0.121 | S. cerevisiae deletion strains, locus YML124C, strain tub3, stronger effect = lower value 0.195 | S. cerevisiae deletion strains, locus YMR058W, strain fet3, stronger effect = lower value 0.416 | S. cerevisiae deletion strains, locus YMR078C, strain ctf18, stronger effect = lower value 0.147 | S. cerevisiae deletion strains, locus YMR205C, strain PFK2, stronger effect = lower value 0.871 | S. cerevisiae deletion strains, locus YMR223W, strain ubp8, stronger effect = lower value 0.157 | S. cerevisiae deletion strains, locus YMR263W, strain SAP30, stronger effect = lower value 0.377 | S. cerevisiae deletion strains, locus YMR307W, strain GAS1, stronger effect = lower value 0.149 | S. cerevisiae deletion strains, locus YNL067W, strain RPL9B, stronger effect = lower value 0.0765 | S. cerevisiae deletion strains, locus YNL153C, strain GIM3, stronger effect = lower value 0.0856 | S. cerevisiae deletion strains, locus YNL209W, strain ssb2, stronger effect = lower value 0.82 | S. cerevisiae deletion strains, locus YNL233W, strain BNI4, stronger effect = lower value 0.0884 | S. cerevisiae deletion strains, locus YNL250W, strain rad50, stronger effect = lower value 0.738 | S. cerevisiae deletion strains, locus YNL307C, strain MCK1, stronger effect = lower value 0.0826 | S. cerevisiae deletion strains, locus YNR052C, strain pop2, stronger effect = lower value 0.0986 | S. cerevisiae deletion strains, locus YOL147C, strain pex11, stronger effect = lower value 0.13 | S. cerevisiae deletion strains, locus YOR061W, strain CKA2, stronger effect = lower value 0.0764 | S. cerevisiae deletion strains, locus YOR069W, strain VPS5, stronger effect = lower value 0.0745 | S. cerevisiae deletion strains, locus YOR106W, strain vam3, stronger effect = lower value 0.703 | S. cerevisiae deletion strains, locus YOR136W, strain idh2, stronger effect = lower value 0.203 | S. cerevisiae deletion strains, locus YOR144C, strain elg1, stronger effect = lower value 0.298 | S. cerevisiae deletion strains, locus YOR184W, strain ser1, stronger effect = lower value 0.0852 | S. cerevisiae deletion strains, locus YOR265W, strain rbl2, stronger effect = lower value 0.899 | S. cerevisiae deletion strains, locus YOR270C, strain vph1, stronger effect = lower value 0.656 | S. cerevisiae deletion strains, locus YOR290C, strain snf2, stronger effect = lower value 0.711 | S. cerevisiae deletion strains, locus YOR316C, strain cot1, stronger effect = lower value 0.21 | S. cerevisiae deletion strains, locus YPL051W, strain arl3, stronger effect = lower value 0.756 | S. cerevisiae deletion strains, locus YPL078C, strain atp4, stronger effect = lower value 0.867 | S. cerevisiae deletion strains, locus YPL241C, strain CIN2, stronger effect = lower value 0.0834 | S. cerevisiae deletion strains, locus YPR119W, strain clb2, stronger effect = lower value 0.2 | S. cerevisiae deletion strains, locus YPR163C, strain tif3, stronger effect = lower value 0.115 | S. cerevisiae deletion strains, locus YPR167C, strain met16, stronger effect = lower value 0.125 | S. cerevisiae deletion strains, strain wtn01, stronger effect = lower value 0.0957 | S. cerevisiae strains, strain wild type, stronger effect = lower value 0.0706
